Records with an inconclusive call do not appear. Calls of active or inactive are those of the source. Calls follow the shape of the dose curve; as a rule, active = well fitted curve in the direction sought with a large enough effect; inconclusive = small, poorly fitted or top-dose-only effect, or another doubt; inactive = no such curve, though single readings can be large; an effect the other way counts as inactive or inconclusive.
How the values were obtained:
[1] = MultiTox-Fluor Cytotoxicity Assay - LYMP1-001 - Dead Cells (AID 946)
Outline: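 Cytotoxicity as increased dead-cell protease fluorescence (bis-AAF-R110, 485/520 nm), read 60 min after MultiTox-Fluor reagent. Human lymphoblastoid line exposed 16 h; Hill-fitted AC50, with DMSO as 0% and 15 uM tetraoctylammonium bromide as 100%.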

[2] = MultiTox-Fluor Cytotoxicity Assay - LYMP1-001 - Live Cells (AID 947)
[3] = Cell Viability - LYMP1-002 - Assay at 16 hr (AID 948)
Outline: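 LYMP1-002 human lymphoblastoid cells, 2500/well; 5 hr 37 C; cpd 16 hr 37 C; CellTiter-Glo 30 min RT; luminescence (ATP). Concentration-response, Hill-fit AC50. Pos ctrl tetraoctylammonium bromide.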

[4] = MultiTox-Fluor Cytotoxicity Assay - LYMP1-002 - Live Cells (AID 955);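 also: cells exposed to compound for 16 hours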
Outline: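 In this qHTS viability format, lymphoblastoid cells (LYMP1-002, human) received compound for 16 hr at 37 C. Fluorogenic GF-AFC cleavage by viable cells was detected at 405/510 nm after 1 h at room temperature.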

[5] = MultiTox-Fluor Cytotoxicity Assay - LYMP1-002 - Dead Cells (AID 960); also: nearly all actives have a fitted effect of over 60% in size
Outline: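 Concentration-dependent increases in membrane-leaked protease activity are quantified in LYMP1-002 cells after 16 hr treatment; values are normalized against DMSO and tetraoctylammonium bromide (15 uM) controls and AC50 derived by Hill modeling.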

[6] = MultiTox-Fluor Cytotoxicity Assay - LYMP1-003 - Dead Cells (AID 961); also: nearly all actives have a fitted effect of over 70% in size
Outline: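 Dead-cell protease release, detected as bis-AAF-R110 fluorescence at 485/520 nm, was measured in LYMP1-003 cells after 16 h compound treatment at 37 C. AC50 values came from Hill-modeled qHTS curves normalized to DMSO (0%) and 15 uM tetraoctylammonium bromide (100%).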

[7] = MultiTox-Fluor Cytotoxicity Assay - LYMP1-003 - Live Cells (AID 962);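 also: cells exposed to compound for 16 hours at 37 °C; cytotoxic hits lower the live-cell protease signal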
Outline: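 Human lymphoblastoid line LYMP1-003 in complete culture medium, treated 16 hr with titrated compounds. Viable cells quantified via cell-permeant GF-AFC substrate fluorescence; AC50 derived by Hill fitting.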

[8] = Cell Viability - LYMP1-003 - Assay at 24 hr (AID 963)
Outline: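 The lymphoblastoid line was treated with titrated compounds for 24 hours, and viable cell number estimated from luciferase-based ATP luminescence.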

[9] = Cell Viability - LYMP1-003 - Assay at 40 hr (AID 964); also: series mostly up to about 92 µM; nearly all actives have a fitted effect of over 60% in size
Outline: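 Acute toxicity is scored as a concentration-dependent loss of intracellular ATP in LYMP1-003 cells (2500/well, complete medium) after 40 hr at 37 C, measured by CellTiter-Glo luminescence; AC50 values derive from standard Hill modelling.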

[10] = Cell Viability - LYMP2-003 (AID 965);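 also: cells exposed to compounds for 24 h before reading; nearly all actives have a fitted effect of over 50% in size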
Outline: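 CellTiter-Glo luminescence (cellular ATP) after 24 h compound exposure at 37 C in complete medium; 2500 cells/well, 5 h settling beforehand. Concentration-response fitted to standard Hill equation for AC50. Tetraoctylammonium bromide served as positive control.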

[11] = Cell Viability - LYMP2-004 (AID 966); also: nearly all actives have a fitted effect of over 65% in size
Outline: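 Viable-cell number estimated from ATP luminescence (CellTiter-Glo) in 2500 human lymphoblastoid cells/well after 24 hr at 37 C with compound. AC50 fitted to the standard Hill equation.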

[12] = Cell Viability - LYMP2-005 (AID 967); also: series mostly up to about 92 µM
Outline: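 Steps: seed 2500 LYMP2-005 cells/well, incubate 5 h at 37 C, add compound, incubate 24 h at 37 C, add CellTiter-Glo, wait 30 min at RT, read luminescence. Concentration-response data fitted to Hill equation for AC50.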

[13] = Cell Viability - LYMP2-009 (AID 968); also: series mostly up to about 92 µM; nearly all actives have a fitted effect of over 55% in size
[14] = Cell Viability - LYMP2-011 (AID 969); also: nearly all actives have a fitted effect of over 60% in size
Outline: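 Cells seeded at 2500 per well rest 5 hr before compound addition, then incubate 24 hr at 37 C. CellTiter-Glo reagent is added for 30 min at room temperature before luminescence detection.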

[15] = Cell Viability - LYMP2-013 (AID 970); also: series mostly up to about 92 µM; nearly all actives have a fitted effect of over 55% in size
Outline: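 In complete culture medium, human lymphoblastoid cells were dosed for 24 hr at 37 C, with tetraoctylammonium bromide (6.4pM to 92 uM) as positive control. Viability reflects luciferase-based ATP signal; AC50 derived from concentration-response curves.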

[16] = Cell Viability - LYMP2-015 (AID 971); also: nearly all actives have a fitted effect of over 55% in size
Outline: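 AC50 values reflect Hill-model fits of ATP-based luminescence (CellTiter-Glo) from a human lymphoblastoid line, 2500 cells/well, treated 24 hr at 37 C.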

[17] = Cell Viability - LYMP2-017 (AID 972);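 also: series mostly up to about 92 µM; cells exposed to compound for 24 hours at 37 °C; nearly all actives have a fitted effect of over 55% in size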
Outline: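 In this qHTS format, lymphoblastoid cells in complete medium receive test compound for a day at 37 C before ATP content is quantified by luciferase luminescence. Reported AC50 figures come from standard Hill-equation curve fitting.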

[18] = Cell Viability - LYMP2-019 (AID 973); also: nearly all actives have a fitted effect of over 55% in size
Outline: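 AC50 values come from Hill-equation modelling of qHTS concentration-response curves, where viability is measured as luciferase-based ATP luminescence in the lymphoblastoid line after 24 hr compound exposure in complete culture medium.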

[19] = Cell Viability - LYMP2-021 (AID 974)
Outline: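 In qHTS format, compounds are tested against 2500 lymphoblastoid cells per well for 24 h; viable cell number is inferred from ATP-driven luciferase light, and Hill-equation fitting yields AC50 values.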

[20] = Cell Viability - LYMP2-023 (AID 975)
Outline: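 In this qHTS, ATP-based luciferase luminescence (CellTiter-Glo) is quantified in human lymphoblastoid cells after 24 hr compound treatment at 37 C; tetraoctylammonium bromide serves as positive control. Concentration-response curves are Hill-fitted to give AC50.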

Measured: Potency

CCOc1cccc(N)c1
inactive: all assays above

CC(C)C(C)C
inactive: all assays above

CC(=O)c1cccc([N+](=O)[O-])c1
inactive: all assays above

Cc1c(N)cccc1[N+](=O)[O-]
inactive: all assays above

CCOCC(=O)O
inactive: all assays above

C=CCCC
inactive: all assays above

COc1ccc(N)c(OC)c1
inactive: all assays above

BrC/C=C/CBr
inactive: all assays above

CC(C)=CCC/C(C)=C/C=O
inactive: all assays above

CC(=O)Nc1cccc(N)c1
inactive: all assays above

CCCCCCCCCCCCOCC1CO1 (stereo not given)
inactive: all assays above

CC(C)c1ccccc1
inactive: all assays above

COc1cccc(N)c1
inactive: all assays above

OC(CCl)CCl
inactive: all assays above

NC(N)=S
inactive: all assays above

Cc1nc2ccc(Cl)cc2[nH]1
inactive: all assays above

C=CCOC(=O)COCCC(C)C
inactive: all assays above

O=[N+]([O-])c1ccc(NCCO)c(OCCO)c1
inactive: all assays above

O=C1NC(=O)c2cc([N+](=O)[O-])ccc21
inactive: all assays above

CC#N
inactive: all assays above

C(=C/c1ccccc1)/c1ccccc1
inactive: all assays above

CNC(=O)N(c1ccccc1)c1ccccc1
inactive: all assays above

CCOCCO
inactive: all assays above

NS(=O)(=O)O
inactive: all assays above

CCOC(=O)C(C)C(C)=O (stereo not given)
inactive: all assays above

CSc1ccc(C=O)cc1
inactive: all assays above

Clc1ccc(Cl)c(Cl)c1Cl
inactive: all assays above

c1ccc2[nH]cnc2c1
inactive: all assays above

ICCc1ccccc1
inactive: all assays above

CCNS(=O)(=O)c1ccc(C)cc1
inactive: all assays above

O=Cc1cccc(Br)c1
inactive: all assays above

Nc1cc(S(=O)(=O)O)ccc1O
inactive: all assays above

Nc1cccc(C(F)(F)F)c1
inactive: all assays above

O=C(O)c1ccc(Cl)cc1Cl
inactive: all assays above

COC(=O)CCC(=O)OC
inactive: all assays above

Cc1ccc(Cl)cc1
inactive: all assays above

Nc1cc(Cl)c([N+](=O)[O-])cc1O
inactive: all assays above

CC(C)(O)C(=O)O
inactive: all assays above

C/C=C1\CC2C=CC1C2 (stereo not given)
inactive: all assays above

CC(=C/C=C/C(C)=C/C=C/C=C(C)/C=C/C=C(C)/C=C/C(=O)O)/C=C/C(=O)O
inactive: all assays above

COCCOC(=O)c1ccccc1C(=O)OCCOC
inactive: all assays above

C=CCCCCCCC=C
inactive: all assays above

c1ccc(Nc2ccccc2)cc1
inactive: all assays above

C/C=C(/C)C#N
inactive: all assays above

CCCCCCCCCCCCC1CO1 (stereo not given)
inactive: all assays above

O=C(O)c1ccccc1C(=O)O
inactive: all assays above

CC(=O)c1ccc([N+](=O)[O-])cc1
inactive: all assays above

C1CCC2OC2C1 (stereo not given)
inactive: all assays above

CCCCC(CC)CNCC(CC)CCCC (stereo not given)
inactive: all assays above

CC/C(C)=N/O
inactive: all assays above

N#CCc1ccccc1[N+](=O)[O-]
inactive: all assays above

O=C(O[C@@H](C(=O)O)[C@@H](OC(=O)c1ccccc1)C(=O)O)c1ccccc1
inactive: all assays above

CC(=O)c1ccccn1
inactive: all assays above

Cc1ccc(C(=O)O)cc1
inactive: all assays above

Nc1ccccc1S(=O)(=O)O
inactive: all assays above

Cc1cccc2cccnc12
inactive: all assays above

O=Cc1ccc(Cl)cc1
inactive: all assays above

CCOCCOCC
inactive: all assays above

CC(=O)c1cc(C)oc1C
inactive: all assays above

Cc1cccc(C(=O)O)c1[N+](=O)[O-]
inactive: all assays above

Oc1cccc(Nc2ccccc2)c1
inactive: all assays above

Cc1cccc2sc(N)nc12
inactive: all assays above

— PubChem BioAssay (NCATS)
